Assay results from ChEMBL document CHEMBL4513135, “CO-ADD screening of IQOG CSIS (Spain) compounds”.
Entries with a potency or affinity are not part of this list.

Tests used:
[1] = tested on: Klebsiella pneumoniae; conditions: Concentration 32 ug.mL-1; ASSAY_TEST Inhibition of Bacterial Growth; detection method Absorption (OD600); MEDIA CAMHB; plate type 384well; NBS; CORNING #3640; time 18 hr
[2] = tested on: Candida albicans; conditions: 32 ug/mL
[3] = tested on: Cryptococcus neoformans; conditions: Concentration 32 ug.mL-1; ASSAY_TEST Inhibition of Fungal Growth; detection method Resazurin; Absorption (OD600-OD570); plate type 384well; NBS; CORNING #3640

Row | SMILES | Inhibition [1] [%] | Inhibition [2] [%] | Inhibition [3] [%]
1 | CNCc1cc2ccccc2n1C.Cl | 8.53 | 1.26 | -5.12
2 | N#CC1=C(Cl)Oc2c(ccc3ccccc23)C1c1cccc([N+](=O)[O-])c1 (centres undefined) | 4.09 | 6.77 | -37.01
3 | CSC1=NC(=Cc2cn(C(c3ccccc3)(c3ccccc3)c3ccccc3)c3ccccc23)C(=O)N1C | -25.3 | -0.44 | -10.07
4 | N#CC1(Br)C(=N)Oc2ccc3ccccc3c2C1c1cccc([N+](=O)[O-])c1 (centres undefined) | 16.38 | 11.2 | -26.58
5 | C#CCNc1nc(NC2CCN(Cc3ccccc3)CC2)c(C#N)c(-c2ccccc2)c1C#N | -8.37 | 5.21 | -52.49
6 | C#CCN(C)Cc1cc2cc(OCOc3ccc4c(c3)cc(CN(C)CC#C)n4C)ccc2n1C | 2.59 | -0.1 | -41.21
7 | CN(C)c1nc(N)c(C#N)cc1C#N | 27.85 | 0.31 | -5.23
8 | Cl.ClCCCN1CCCC1 | 2.47 | 8.26 | -0.84
9 | C#CCN1CCc2nc3nc(NC4CCN(Cc5ccccc5)CC4)c(C#N)cc3c(N)c2C1 | 10.49 | 5.66 | -17.48
10 | C#CCNC(=O)c1cc2cc(OCCCC3CCN(Cc4ccccc4)CC3)ccc2[nH]1 | 4.92 | 1.71 | -106.43
11 | CC(=O)Oc1ccc(C=C2N=C(c3ccccc3)OC2=O)c(OC(C)=O)c1 | 2.13 | 3.75 | -6.54
12 | C#CCN1CCc2nc3nc(N(C)C)c(C#N)cc3c(N)c2C1 | 15.18 | 3.18 | -99.98
13 | O=C(N/N=C/c1ccc(Cl)cc1)c1cc2ccccc2[nH]1 | -19.43 | 3.28 | -0.9
14 | N#CC1(Br)C(=NBr)Oc2ccc3ccccc3c2C1c1ccc([N+](=O)[O-])cc1 (centres undefined) | -0.48 | 2.19 | -71.87
15 | C#CCN(C)Cc1cc2cc(OCc3ccccc3)ccc2n1C.O=C(O)C(=O)O | 16.32 | 2.13 | -91.88
16 | O=C(Cc1c[nH]c2ccccc12)NN=C1CCCCCC1 | -21.31 | 1.07 | -2.54
17 | O=C(N[C@H]1CC[C@@H](Br)[C@@H](Br)C1)C(F)(F)F | 11.37 | 9.4 | -47.65
18 | CCOC(=O)/C(C#N)=C\c1ccc([N+](=O)[O-])cc1 | 10.6 | 5.79 | -3.2
19 | COc1ccc2cc(C3C(C(C)=O)=C(C)Oc4nc5c(c(N)c43)CCC5)c(Cl)nc2c1 (centres undefined) | 0.03 | 12.4 | -0.43
20 | CN(Cc1cn(Cc2ccccc2)nn1)Cc1cc2cc(OCCCC3CCN(Cc4ccccc4)CC3)ccc2n1C | 4.39 | 2.75 | -73.92
21 | O=C(O)c1cc2ccccc2[nH]1 [INDOLE-2-CARBOXYLIC ACID] | 1.67 | 26.2 | -9.27
22 | Cc1n[nH]c2c1C(c1ccc([N+](=O)[O-])cc1)C(C#N)=C(N)O2 (centres undefined) | -7.74 | 3.15 | -4.51
23 | COC1=C(C#N)CC(C)C(=O)N1 (centres undefined) | 6.94 | 1.01 | -33.52
24 | CC1=NC(=Cc2ccccc2)C(=O)S1 | 11 | 0.37 | -6.24
25 | CNC(=O)c1cc2cc(OC)ccc2[nH]1 | 17.99 | -0.84 | -6.03

Row | SMILES | Inhibition [1] [%] | Inhibition [2] [%] | Inhibition [3] [%]
26 | O=C(N/N=C/c1cccc(Cl)c1)c1cc2ccccc2[nH]1 | -14.42 | -0.35 | -2.87
27 | N#Cc1cc(C#N)c(NCCCCC2CCN(Cc3ccccc3)CC2)nc1N | 18.34 | 1.01 | -105.28
28 | COc1ccc(C2c3c(ccc4ccccc34)OC(=N)C2(Br)C#N)cc1 (centres undefined) | 10.22 | 17.9 | -84.01
29 | Cn1c(C(=O)NCc2ccccc2)cc2cc(OCCCC3CCN(Cc4ccccc4)CC3)ccc21 | 8.4 | 1.62 | -77.02
30 | Cc1ccc(C(O)SNNc2ncnc3c2c(C)nn3-c2ccccc2)cc1 (centres undefined) | -18.74 | 1.06 | -5.03
31 | Cn1ccnc1C1C(C#N)=C(N)Oc2c1ccc1cccnc21 (centres undefined) | 9.74 | 0.91 | -53.28
32 | CN(C)c1ccc(C(=NNC(=O)c2cc3ccccc3[nH]2)c2ccc(N(C)C)cc2)cc1 | -1.36 | -0.9 | -8.51
33 | C/C=C(/C#N)C(=O)OC | 5.34 | -0.41 | -2.55
34 | COc1ccc(C2c3c(ccc4ccccc34)OC(=NBr)C2(Br)C#N)cc1OC (centres undefined) | 4.11 | 18 | -72.67
35 | COc1ccc(C2c3c(nc4c(c3N)CCCC4)Oc3ccc4ccccc4c32)c(OC)c1 (centres undefined) | 6.37 | 10.9 | 16.32
36 | N#Cc1c(N)nc(N2CCC(Cc3ccccc3)CC2)c(C#N)c1-c1ccccc1 | 7.85 | 1.84 | -30
37 | O=C(Cc1c[nH]c2ccccc12)N/N=C/c1ccco1 | 10.08 | -1.03 | -6.47
38 | CCCCCCC(C)NNC(=O)c1cc2ccccc2[nH]1 (centres undefined) | -31.72 | 3.47 | -2.85
39 | O=C(NNC(Cc1ccccc1)Cc1ccccc1)c1cc2ccccc2[nH]1 | 6.36 | -2.25 | -1.71
40 | CN(C)c1nc(N)c(C#N)c(-c2ccccc2)c1C#N | -2.21 | 0.74 | -0.79
41 | C#CCN(C)c1nc(Cl)c(C#N)c(-c2ccccc2)c1C#N | 7.31 | 11.2 | -24.12
42 | C#CCN(C)c1nc(OC)c(C#N)c(-c2ccccc2)c1C#N | 15.23 | 4.58 | -56.39
43 | NOC(=O)C1CCN(Cc2ccccc2)CC1 | 4.34 | 1.62 | -5.93
44 | COc1cccc(C2c3ccc4ccccc4c3OC(=NBr)C2(Br)C#N)c1 (centres undefined) | 5.65 | -0.64 | -51.44
45 | Nc1c2c(nc3c1C(c1ccc(Cl)c(Cl)c1)c1ccc4ccccc4c1O3)CCCC2 (centres undefined) | -10.24 | 4.63 | -2.87
46 | CCOC(=O)C1=C(C)OC(N)=C(C#N)C1c1ccncc1 (centres undefined) | 10.54 | -1.5 | -58.29
47 | COc1cc(Br)c(C=O)cc1OC | 3.95 | 3.94 | -3.9
48 | COc1ccc2c(c1)cc(CNc1ccccc1)n2C | 12.88 | 1.07 | -85.66
49 | N#Cc1c(Cl)nc(NC2CCN(Cc3ccccc3)CC2)c(C#N)c1-c1ccccc1 | 0.34 | -0.87 | -53.1
50 | C#CCN(C)Cc1cc2cc(OC)ccc2n1C | 12.36 | 5.35 | -77.43

Row | SMILES | Inhibition [1] [%] | Inhibition [2] [%] | Inhibition [3] [%]
51 | COc1nc(Cl)c(C#N)c(-c2ccccc2)c1C#N | 0.27 | 31.9 | -41.05
52 | COc1ccc(C=C2N=C(c3ccccc3)OC2=O)cc1 | 13.35 | 0.77 | -7.5
53 | O=C(NNCCc1ccccc1)c1cc2ccccc2[nH]1 | 0.93 | -1.59 | -3.77
54 | C#CCN(C)c1nc(NCC2CCN(Cc3ccccc3)CC2)c(C#N)c(-c2ccccc2)c1C#N | 6.45 | 0.51 | -3.47
55 | Cc1ccc2nc(Cl)c(/C=N/NCc3ccccc3)cc2c1 | 7.66 | 14.7 | -3.59
56 | O=C(N[C@H]1CC[C@H](O)CC1)c1ccccc1 | 10.98 | 2.54 | -38.05
57 | CC(=O)NCCc1ccccc1 | 14.22 | 1.13 | -3.47
58 | Br.C#CCNCC | 7.82 | 3.14 | -9.78
59 | Cc1nc2c3cnn(-c4ccccc4)c3ncn2n1 | 15.65 | 0.21 | -3.17
60 | CCOc1nc2nc(C)c(C=C3CCN(Cc4ccccc4)CC3)cc2c(-c2ccccc2)c1C#N | 20.16 | 2.44 | -63.91
61 | N#Cc1cccnc1N | 16.36 | 1.57 | -34.57
62 | O=C(Cc1c[nH]c2ccccc12)NN=Cc1ccccc1 | -6 | -0.87 | -1.93
63 | N#CC1(Br)C(=NBr)Oc2c(ccc3ccccc23)C1c1ccccc1[N+](=O)[O-] (centres undefined) | 24.4 | 25 | -80.63
64 | N#Cc1cc(C#N)c(N2CCC(O)CC2)nc1N | -4.97 | 1.52 | -52.44
65 | Nc1c2c(nc3c1C(c1ccc([N+](=O)[O-])cc1)c1c(ccc4ccccc14)O3)CCCC2 (centres undefined) | 9.13 | 1.59 | -0.47
66 | CCOC(=O)/C(C#N)=C\c1ccc(Cl)cc1 | 4.33 | -0.09 | -5.03
67 | CCOC(=O)c1cc2cc(OCc3ccccc3)ccc2[nH]1 | 6.66 | 1.86 | -3.27
68 | CCOC(=O)c1cn(C)c2ccccc12 | 12.15 | 7.9 | -4.62
69 | O=C1OC(c2ccccc2)=NC1=Cc1ccccc1Cl | 11.08 | 1.66 | -1.51
70 | CC1(C)OC(=O)C(=Cc2ccc([N+](=O)[O-])cc2)C(=O)O1 | 18.71 | 1.46 | -6.06
71 | CCOC(=O)C1=C(C)NC(N)=C(C#N)C1c1ccc(OC)cc1 (centres undefined) | 13.36 | 5.45 | -57.77
72 | CCOC(=O)c1cc(C#N)c(N)nc1C | 5.86 | 2.73 | -17.38
73 | CCOC(=O)c1c(C)nc(NC2CCN(Cc3ccccc3)CC2)c(C#N)c1-c1ccccc1 | 11.42 | 3.26 | -46.25
